# Measured values taken from ChEMBL document CHEMBL3988442, “University of Dundee, Small-Polar-MMV Screening Library” (2021).
# The whole screen tested about 69,000 compounds, of which about 1,000 (1.4%) showed an effect of 50% or more. This is one part of a sample in which strong results are shown more often than they occur.
# Tested on: Leishmania donovani
# Assay: Leishmania intramacrophage assay
# Type: functional, organism-based
# Set-up: scale not given: in the data most compounds retested in dose-response had high values
smiles,measurement,setting,value
Cn1cc(S(=O)(=O)N(Cc2ccc(F)cc2F)C2CC2)cc1C(N)=O,Percent Effect,"30.3 µM, […]",34.27%
CNS(=O)(=O)CC1CCCN1C(=O)c1ccc(C)c(C)c1 (stereo not given),Percent Effect,"30.3 µM, […]",-9.061%
O=c1cc(-c2ccccc2)nc2n1CCCCC2,Percent Effect,"30.3 µM, […]",-39.42%
COCC(=O)NCc1cc2n(n1)CCCN(CCCC1CCCC1)C2,Percent Effect,"30.3 µM, […]",20.98%
COCC(=O)N1CCC2(CCN(c3cnn(C)c3)C2=O)C1 (stereo not given),Percent Effect,"30.3 µM, […]",13.44%
O=C([C@@H]1C[C@@H]2CCN(C3CCOCC3)C[C@@H]2O1)N1CCOCC1,Percent Effect,"30.3 µM, […]",9.764%
Cc1nn(C)cc1CN(C)C(=O)c1cnccn1,Percent Effect,"30.3 µM, […]",-25.04%
CCC(=O)NCCNC(=O)c1nn(C)c(C)c1Cl,Percent Effect,"30.3 µM, […]",-0.8741%
CCN1CCN(C[C@@H]2CN(c3ncccc3Cl)C[C@@H]2CO)CC1,Percent Effect,"30.3 µM, […]",25.54%
CCN1CCN(C[C@@H]2CN(c3ncc(Cl)cc3F)C[C@@H]2CO)CC1,Percent Effect,"30.3 µM, […]",46.16%
CCN1CCN(C[C@@H]2CN(c3ncc(Cl)cc3Cl)C[C@@H]2CO)CC1,Percent Effect,"30.3 µM, […]",62.72%
O=C(NCCc1nccs1)[C@H](c1ccccc1)n1cnnn1,Percent Effect,"30.3 µM, […]",10.58%
Cc1c[nH]nc1C1CCN(C(=O)C2CCCC2)C1 (stereo not given),Percent Effect,"30.3 µM, […]",-28.74%
CC(C)N1CCC(c2n[nH]cc2-c2ccnc(N)c2)C1 (stereo not given),Percent Effect,"30.3 µM, […]",28.17%
CC(C)Nc1cc(-c2c[nH]nc2C2CCN(C(=O)C3CCC3)C2)ccn1 (stereo not given),Percent Effect,"30.3 µM, […]",63.06%
CC(=O)N1CCC(c2n[nH]cc2-c2ccnc(N)c2)C1 (stereo not given),Percent Effect,"30.3 µM, […]",29.98%
CC(C)CNc1cc(-c2c[nH]nc2C2CCN(C(=O)C3CC3)C2)ccn1 (stereo not given),Percent Effect,"30.3 µM, […]",60.8%
Nc1cc(-c2c[nH]nc2C2CCCCN2C(=O)C2CCCC2)ccn1 (stereo not given),Percent Effect,"30.3 µM, […]",12.99%
CC(C)Nc1cc(-c2c[nH]nc2C2CCN(C(=O)C3CC3)C2)ccn1 (stereo not given),Percent Effect,"30.3 µM, […]",49.22%
Cc1c[nH]nc1C1CCN(C(=O)C2CCOCC2)C1 (stereo not given),Percent Effect,"30.3 µM, […]",-3.336%
CCCNc1cc(-c2c[nH]nc2C2CCN(C(=O)C3CCC3)C2)ccn1 (stereo not given),Percent Effect,"30.3 µM, […]",53.3%
CC(C)OCC(=O)N1CCC(c2ncncc2-c2ccnc(N)c2)C1 (stereo not given),Percent Effect,"30.3 µM, […]",-5.314%
Nc1cc(-c2c[nH]nc2C2CCN(C(=O)C3CCCC3)C2)ccn1 (stereo not given),Percent Effect,"30.3 µM, […]",42.83%
CN1CCC(c2n[nH]cc2-c2ccnc(N)c2)C1 (stereo not given),Percent Effect,"30.3 µM, […]",52.81%
COCCNC(=O)[C@H]1CN(Cc2cccs2)C[C@H]2OCC[C@@H]12.O=C(O)C(F)(F)F,Percent Effect,"30.3 µM, […]",-23.24%
Cn1cc(-c2cc(C(F)(F)F)nn2CCC#N)cn1,Percent Effect,"30.3 µM, […]",-0.6212%
CCCn1nccc1-c1nccnc1CC1CCN(C(C)=O)CC1,Percent Effect,"30.3 µM, […]",-24.99%
NCCn1nc(C2CCN(C(=O)CC3CCCCC3)C2)c2nccnc21 (stereo not given),Percent Effect,"30 µM, 30.03 µM",-5.021%
Nc1ccc(C(=O)N2C[C@@H]3CC[C@H](C2)N(Cc2ccccc2)C3)cn1,Percent Effect,"30.3 µM, […]",19.02%
COC1COC2(CCN(CC3CC3)CC2)C1.O=C(O)C(F)(F)F (stereo not given),Percent Effect,"30.3 µM, […]",18.41%
COCCC(=O)N1C[C@@H](c2ccc(F)c(F)c2)[C@@]2(CCCC(=O)N2)C1,Percent Effect,"30.3 µM, […]",28.03%
COC(=O)N1CCCC(C(=O)NCCc2c[nH]c3cc(C)ccc23)C1 (stereo not given),Percent Effect,"30.3 µM, […]",6.757%
Cc1ccc(C2CSCCN2C(=O)c2ccc(C(N)=O)cc2)o1 (stereo not given),Percent Effect,"30 µM, 30.03 µM",7.343%
Cc1nccnc1N1C[C@H](NC(=O)CNS(C)(=O)=O)[C@@H](C2CC2)C1,Percent Effect,"30.3 µM, […]",8.886%
Cn1nc(C(=O)N2CCCC2)c2c1CN(CC1CCOCC1)C2,Percent Effect,"30.3 µM, […]",-0.9877%
Cn1nc(C(=O)N2CCOCC2)c2c1CN(CC1CC1)C2.O=C(O)C(F)(F)F.O=C(O)C(F)(F)F,Percent Effect,"30.3 µM, […]",55.32%
Cn1nc(C(=O)N2CCOCC2)c2c1CN(CC1CCC1)C2,Percent Effect,"30.3 µM, […]",23.43%
CC(C)(C)C(=O)NCCC(=O)NC(C)(C)c1ccc2c(c1)OCO2,Percent Effect,"30.3 µM, […]",2.237%
c1cncc(OCc2noc3c2CN(Cc2ccoc2)CC3)c1,Percent Effect,"30 µM, 30.03 µM",10.86%
O=C(N1CCCC1)N1CCc2onc(COc3cccnc3)c2C1.O=C(O)C(F)(F)F,Percent Effect,"30.3 µM, […]",0.9186%
Cc1cnc(N2CCc3onc(COc4cccnc4)c3C2)nc1,Percent Effect,"30.3 µM, […]",77.52%
CNS(=O)(=O)Cc1ccc(CNC(=O)c2cccc(C)n2)cc1,Percent Effect,"30 µM, 30.03 µM",36.89%
Cc1cc2c(cc1NC(=O)NC(C)(C)C)OCO2,Percent Effect,"30.3 µM, […]",-22.07%
Cc1nnc(CN(CCc2ccccc2)C2CCN(C)CC2)s1,Percent Effect,"30.3 µM, […]",1.604%
NCCn1nc(C2CCN(Cc3ccc(Cl)c(Cl)c3)C2)c2nccnc21 (stereo not given),Percent Effect,"30 µM, 30.03 µM",52.46%
NCCn1nc(C2CCN(Cc3ccccc3)C2)c2nccnc21 (stereo not given),Percent Effect,"30.3 µM, […]",5.976%
NCCn1nc(C2CCN(Cc3ccccc3Cl)C2)c2nccnc21 (stereo not given),Percent Effect,"30.3 µM, […]",9.93%
Clc1cccc2c3c([nH]c12)CCN(Cc1cc2n(n1)CCNC2)C3,Percent Effect,"30.3 µM, […]",28.65%
c1ccc2c3c([nH]c2c1)CN(Cc1cc2n(n1)CCNC2)CC3,Percent Effect,"30.3 µM, […]",19.37%
Clc1cccc2c3c([nH]c12)CCN(Cc1cc2n(n1)CCCNC2)C3,Percent Effect,"30.3 µM, […]",94.36%
COc1ccc(C(C)N(C)Cc2c(C(C)C)[nH]c3ncccc23)cc1 (stereo not given),Percent Effect,"30.3 µM, […]",-22.28%
CCN1CCCC1CN(CCN(C)C)S(=O)(=O)c1ccccc1C#N (stereo not given),Percent Effect,"30.3 µM, […]",13.5%
O=C(OCC1CCCN(C(=O)c2ccccc2)C1)c1cscn1 (stereo not given),Percent Effect,"30.3 µM, […]",-48.09%
O=C(OCC1CCN(c2ccccc2)C1)c1cscn1 (stereo not given),Percent Effect,"30.3 µM, […]",51.5%
COCc1nc(C(=O)OCC2CCN(c3ccccc3)C2)cs1 (stereo not given),Percent Effect,"30.3 µM, […]",-78.1%
COc1cc(C(=O)N(Cc2ccc(F)cc2)C2CC2)cc2c1OCCO2,Percent Effect,"30 µM, 30.03 µM",14.84%
CCCNC(=O)N1CCc2ccc(S(=O)(=O)N3CCOCC3)cc2C1,Percent Effect,"30.3 µM, […]",11.75%
CC1=C(CCN2CC[C@@H](N3CCC(O)CC3)[C@H](O)C2)C(C)(C)CCC1,Percent Effect,"30.3 µM, […]",56.28%
CC1=C(CCN2CCCC(O)C2)C(C)(C)CCC1 (stereo not given),Percent Effect,"30.3 µM, […]",25.33%
CC1=C(CCN2C[C@H](O)[C@@H](N3CCOCC3)C2)C(C)(C)CCC1,Percent Effect,"30.3 µM, […]",-12.68%
Cc1ccc(N(Cc2ccco2)C(=O)CC2=NN(C)C(=O)C2)cc1,Percent Effect,"30.3 µM, […]",6.943%
Cc1nc(C2(O)CCCNCC2)sc1CCOc1ccc(Cl)cc1.Cl (stereo not given),Percent Effect,"30 µM, 30.03 µM",92.94%
CCCN1CCCC(O)(c2nc(C)c(COc3ccccc3)s2)CC1 (stereo not given),Percent Effect,"30.3 µM, […]",-5.482%
COc1ccc(OCc2sc(C3(O)CCCNCC3)nc2C)cc1.Cl (stereo not given),Percent Effect,"30 µM, 30.03 µM",9.769%
CCN1CCCC(O)(c2nc(C)c(CCOc3ccc(F)cc3)s2)CC1 (stereo not given),Percent Effect,"30.3 µM, […]",11.02%
COc1ccc(OCCc2sc(C3(O)CCCNCC3)nc2C)cc1.Cl (stereo not given),Percent Effect,"30 µM, 30.03 µM",10.27%
CC(=O)NCc1nc(CCOc2ccc(Cl)cc2)no1,Percent Effect,"30.3 µM, […]",7.139%
Cc1nc(C2(O)CCCNCC2)sc1CCOc1ccccc1.Cl (stereo not given),Percent Effect,"30.3 µM, […]",4.476%
CC(C)(C)c1ncc(C(=O)NCCNS(C)(=O)=O)s1,Percent Effect,30 µM,20.12%
CCOc1ccccc1C(CC(=O)Nc1ccc(C)cn1)NC(C)=O (stereo not given),Percent Effect,"30 µM, 30.03 µM",34.79%
COc1ccc2c(ccn2CCC(=O)Nc2n[nH]c(CC(C)C)n2)c1,Percent Effect,"30.3 µM, […]",-2.003%
COc1cccc(CCC(=O)N2CCCC(n3cc(C)cn3)C2)c1 (stereo not given),Percent Effect,"30 µM, 30.03 µM",9.343%
Cc1cc(C(=O)N2CCCC2c2noc(C)n2)[nH]n1 (stereo not given),Percent Effect,"30.3 µM, […]",-9.431%
Cc1nc(C)c(C(=O)N2CCC(O)(Cn3ccc4ccncc43)CC2)s1,Percent Effect,"30.3 µM, […]",-5.567%
O=C(Nc1cccc(CN2CCOC2=O)c1)N1CCCC1,Percent Effect,"30.3 µM, […]",-5.143%
Cc1noc(C)c1C(=O)N(C)Cc1nc(-c2ccccn2)no1,Percent Effect,"30 µM, 30.03 µM",21.79%
Cc1noc(C(C)C)c1C(=O)NCCN1CCCCCC1=O,Percent Effect,"30 µM, 30.03 µM",20.26%
O=C1CCC(C(=O)NCCOc2cccc(Cl)c2Cl)CN1 (stereo not given),Percent Effect,"30.3 µM, […]",18.68%
CN(C)[C@H]1CCCCN(C(=O)c2cccc(-c3cccc(F)c3)c2)C1,Percent Effect,"30.3 µM, […]",60.02%
CN(C)C1CCCN(C(=O)c2cccc(-c3ncc[nH]3)c2)CC1 (stereo not given),Percent Effect,"30.3 µM, […]",21.12%
CN(C)[C@H]1CCCCN(C(=O)c2cccc(N3CCS(=O)(=O)CC3)c2)C1,Percent Effect,"30.3 µM, […]",-11.54%
Cc1ncc(CNC(CCO)C2CCCCC2)s1 (stereo not given),Percent Effect,"30.3 µM, […]",-3.67%
Cc1nc(CN2C(=O)C[C@@H]3[C@@H]2CCN3S(C)(=O)=O)cs1,Percent Effect,"30.3 µM, […]",-12.74%
Cc1nnc([C@@H]2C[C@H]3CN(C(=O)C4CC4)C[C@H]3O2)[nH]1,Percent Effect,"30.3 µM, […]",15.1%
Cc1cccc(C(C(=O)NC(C)(C)CN2CCCC2)N(C)C)c1 (stereo not given),Percent Effect,"30.3 µM, […]",64.22%
Cc1ccc(C(C(=O)NC(C)(C)CN2CCCC2)N(C)C)cc1 (stereo not given),Percent Effect,"30.3 µM, […]",-34.55%
Cc1cccc(C(C(=O)NC(C)(C)CN2CCOCC2)N(C)C)c1 (stereo not given),Percent Effect,"30.3 µM, […]",-45.9%
CCN(Cc1ccc2c(c1)OCO2)C(=O)NC(C)Cn1cccn1 (stereo not given),Percent Effect,"30 µM, 30.03 µM",-8.819%
O=C1CCC(c2ccc(Cl)cc2)=NN1CN1CCSCC1,Percent Effect,"30.3 µM, […]",35.07%
O=C1CCC(c2ccccc2)=NN1CN1CCCCCC1,Percent Effect,"30.3 µM, […]",54.14%
O=C1CCC(c2ccc(Cl)cc2)=NN1CN1CCCCCC1,Percent Effect,"30.3 µM, […]",-2.466%
Cc1cc2ccccc2n1CCC(=O)NCCCc1nnc(N)s1,Percent Effect,"30.3 µM, […]",18.88%
Cc1cc(C(F)F)nn1C(C)C(=O)NCc1ncc[nH]1 (stereo not given),Percent Effect,"30.3 µM, […]",43.47%
CCn1nc(C)c(CN2CCC(c3ccc(C(=O)O)cc3)C2)c1C (stereo not given),Percent Effect,"30.3 µM, […]",54.96%
CCn1nc(C)c(CN2CCCC(c3ccc(C(=O)O)cc3)C2)c1C (stereo not given),Percent Effect,"30.3 µM, […]",17.25%
Cc1nn(C)c(C)c1CN1CCCC(c2ccc(C(=O)O)cc2)C1 (stereo not given),Percent Effect,"30.3 µM, […]",20.41%
CCS(=O)(=O)CCN(C)Cc1cc(C)ccc1OC,Percent Effect,"30.3 µM, […]",6.115%
CC(=O)NCC(=O)N1CCN(CCN(C)C)c2ncccc2C1.O=C(O)C(F)(F)F.O=C(O)C(F)(F)F,Percent Effect,"30.3 µM, […]",27.08%
COCC(=O)NC[C@@]1(COc2cccnc2)C[C@@H](O)[C@@H](O)C1.Cl,Percent Effect,"30.3 µM, […]",-3.857%
COC(=O)c1cccc(S(=O)(=O)NC(=O)COC2CCCC2)c1,Percent Effect,30 µM,-0.3864%
